The record followed here is PubChem BioAssay.

The test system of experiment [1] is XIP peptide (Xip251-270) binding. Put plainly: small-molecule binders of XIP peptide, primary screen, biochemical, small-molecule microarray, fluorescence 635/667 nm, 0.1 µg/mL protein (AID 1182). The settings on record: fluorescent protein binding, 635 nm, higher = more signal, called active from +8 up or from −8 down.
For another experiment, the system named is XIP peptide (Xip251-270). The experiment in a line: small-molecule binders of XIP peptide, primary screen, biochemical, small-molecule microarray, fluorescence 635/667 nm, 0.5 µg/mL protein (AID 1183). The settings on record: small-molecule microarray binding, fluorescence 635 nm; higher = more signal.
Experiment [2] in a line: Plasmodium falciparum growth inhibition, primary screen, strain 3D7, DAPI fluorescence, 100 nL (AID 1184).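 Note: parasites grown inside human red blood cells in medium with human serum.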 The settings on record: P. falciparum 3D7 growth, 3 d, higher = more signal.
In experiment [3] the target is Homeobox protein Hox-A13 (Mus musculus) (UniProt Q62424). Put plainly: inhibitors of HoxA13-DNA binding, primary screen, biochemical, fluorescence polarization, labeled oligonucleotide (AID 1185). The settings on record: 15 min, higher = more signal, called active from +8 up or from −8 down.
Experiment [4] is described as follows: inhibitors of hydroxyurea-induced Chk1 phosphorylation, primary screen, imaging, HeLa, phospho-Chk1 antibody, percent positive cells (AID 1186). The settings on record: hydroxyurea-induced phospho-Chk1 immunofluorescence imaging, higher = more signal.
Experiment [5] is described as follows: inhibitors of hydroxyurea-induced Chk1 phosphorylation, primary screen, imaging, HeLa, phospho-Chk1 nuclear intensity (AID 1187). The settings on record: hydroxyurea-induced phospho-Chk1 immunofluorescence imaging, higher = more signal.

Structures are written as SMILES. Calls of active or inactive are those of the source. Unless noted, the rule behind the calls is not given here.

Sequence of Homeobox protein Hox-A13 (Mus musculus) (Q62424 whole entry, looked up): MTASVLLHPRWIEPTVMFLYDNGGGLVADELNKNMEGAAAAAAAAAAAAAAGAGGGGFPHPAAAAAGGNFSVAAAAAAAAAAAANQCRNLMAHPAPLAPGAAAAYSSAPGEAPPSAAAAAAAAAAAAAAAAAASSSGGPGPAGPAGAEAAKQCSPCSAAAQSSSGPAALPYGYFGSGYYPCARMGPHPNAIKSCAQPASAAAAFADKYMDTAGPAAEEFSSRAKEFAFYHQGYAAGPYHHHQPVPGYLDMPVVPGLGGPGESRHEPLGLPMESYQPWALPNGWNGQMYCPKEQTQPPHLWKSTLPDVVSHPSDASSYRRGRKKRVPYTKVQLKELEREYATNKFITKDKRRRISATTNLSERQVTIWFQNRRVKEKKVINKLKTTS

With `C[N+](C)(C)CCCCCCNC(=O)[C@@H]1C[C@@H]2C(=O)NCC(=O)N2[C@@H]1c1cccc(OCCO)c1`, the composite z-score in experiment [1] is 0.525 (inactive); with XIP peptide (Xip251-270) it was 0.421. The z-score in experiment [2] is -0.848; in experiment [3] it was -4.4 (inactive); in experiment [4] it was -0.177 (inactive); in experiment [5], -0.261 (inactive).

As for `C[C@]12C(=O)N(CCCO)[C@@H]3C(=O)N(c4ccc(Cl)cc4)CC=CC31O[C@@H]1/C=C\CCCOC(=O)C12` (stereo partly specified), the composite z-score in experiment [1] was -0.232 (inactive); in the experiment on XIP peptide (Xip251-270) it was -0.271. The z-score is 0.571 in experiment [2], -6.08 (inactive) in experiment [3], -0.647 (inactive) in experiment [4] and -0.0294 (inactive) in experiment [5].

Regarding `COC(=O)C(CC#Cc1ccc2c(c1)[C@]1(C(=O)N2)[C@H](c2ccc(O)cc2)N2[C@H](c3ccccc3)[C@H](c3ccccc3)OC(=O)[C@H]2[C@@H]1C(=O)O)C(=O)OC`, the composite z-score is -0.173 (inactive) in experiment [1] and 0.665 in the experiment with XIP peptide (Xip251-270). Besides, the z-score is -0.102 in experiment [2], -6.45 (inactive) in experiment [3], 0.223 (inactive) in experiment [4] and -0.31 (inactive) in experiment [5].

With `COc1cc(NN2C(C(O)c3ccc(I)cc3)C=CC3C(=O)N(C)C(=O)C32)cc(OC)c1OC` (stereo unspecified), the composite z-score was 1.42 (inactive) in experiment [1] and -0.064 in the experiment with XIP peptide (Xip251-270). In addition, the z-score in experiment [2] is -0.336; in experiment [3] it was -1.63 (inactive); in experiment [4], -0.297 (inactive); in experiment [5], -0.449 (inactive).

As to `CC(C)(C)N1CC=CC23O[C@@H]4C=CCCOC(=O)C4[C@H]2C(=O)N(CCCO)[C@@H]3C1=O` (stereo partly specified), the composite z-score in experiment [1] was -0.508 (inactive); in the experiment with XIP peptide (Xip251-270) it was -1.18. Besides, the z-score in experiment [2] was -1.75; in experiment [3] it was -5.86 (inactive); in experiment [4], -0.0977 (inactive); in experiment [5] it was -0.102 (inactive).

`COCCOC(=O)N1C(=O)[C@@]2(c3cc(C#CC4(O)CCCCCC4)ccc31)[C@H](C(=O)N1CCN(c3ncccn3)CC1)[C@H]1C(=O)O[C@H](c3ccccc3)[C@H](c3ccccc3)N1[C@@H]2c1ccc(O)cc1`: the composite z-score in experiment [1] was 0.119 (inactive); in the experiment on XIP peptide (Xip251-270), 0.723. In addition, the z-score in experiment [2] was -0.849; in experiment [3], -0.575 (inactive); in experiment [4], 0.133 (inactive); in experiment [5] it was 0.559 (inactive).

With `CCCCCCC#C[Si](O[C@H](c1ccccc1)c1cn(Cc2cccc(Cl)c2)nn1)(C(C)C)C(C)C`, the composite z-score in experiment [1] is -0.301 (inactive); with XIP peptide (Xip251-270), 0.0372. The z-score in experiment [2] was -0.464; in experiment [3] it was 1.16 (inactive); in experiment [4], -0.195 (inactive); in experiment [5], -0.272 (inactive).

In the case of `O=C1c2ccccc2[C@](Cc2ccccc2I)(C(=O)NCC(F)(F)F)[C@H](c2ccc(CO)cc2)N1Cc1ccccc1`, the figures for the composite z-score (in experiment [1]; with XIP peptide (Xip251-270)) were 0.164 (inactive) and 0.647, respectively. The z-score in experiment [2] was -0.945; in experiment [3] it was -4.04 (inactive); in experiment [4], -0.25 (inactive); in experiment [5], -0.634 (inactive).

Take `COC(=O)[C@@]1(Cc2ccc(OC)cc2)[C@H]2c3cc(C(=O)N(C)C)n(CCF)c3C[C@H]2CN1C(=O)c1ccccc1`: the composite z-score is 0.0026 (inactive) in experiment [1] and 0.449 with XIP peptide (Xip251-270). Further, the z-score is -1.65 in experiment [2], -3.59 (inactive) in experiment [3], 0.326 (inactive) in experiment [4] and -0.241 (inactive) in experiment [5].

Turning to `OCc1ccc(-c2cc[n+](Cc3cccc(OC(F)(F)F)c3)cc2)cc1`, the values for the composite z-score (in experiment [1]; with XIP peptide (Xip251-270)) were 1.18 (inactive) and 0.596, respectively. Besides, the z-score in experiment [2] was -1.63; in experiment [3], -6.13 (inactive); in experiment [4], 0.258 (inactive); in experiment [5] it was 0.666 (inactive).

Take `Cc1cc(C)c(C(O)C2C=CC3C(=O)N(c4ccccc4)C(=O)C3N2Nc2ccccc2)c(C)c1` (stereo unspecified): the composite z-score is 0.733 (inactive) in experiment [1] and 0.79 in the experiment with XIP peptide (Xip251-270). For the same compound, the z-score in experiment [2] is -0.0689; in experiment [3] it was -3.33 (inactive); in experiment [4] it was 0.826 (inactive); in experiment [5] it was 0.41 (inactive).

Regarding `COC(=O)[C@@]1(Cc2ccccc2)[C@H]2c3cc(C(=O)N(C)C)n(Cc4ccccn4)c3C[C@H]2CN1C(=O)c1ccccc1`, the composite z-score was 1.08 (inactive) in experiment [1] and 0.595 in the experiment on XIP peptide (Xip251-270). The z-score in experiment [2] is -0.847; in experiment [3], -4.92 (inactive); in experiment [4], 0.545 (inactive); in experiment [5], 0.295 (inactive).

Regarding `C=CCC(OC(C)=O)[C@@H]1[C@@H](N(Cc2cccc3ccccc23)C(=O)Cc2ccc(F)cc2)c2cc(OCCCO)ccc2N1C(=O)Cc1ccc(OC)cc1` (stereo partly specified), the composite z-score in experiment [1] was -0.51 (inactive); in the experiment with XIP peptide (Xip251-270), -0.189. Besides, the z-score in experiment [2] was -1.64; in experiment [3], -0.902 (inactive); in experiment [4], -0.0456 (inactive); in experiment [5] it was -0.301 (inactive).

With `COCCOC(=O)N1C(=O)[C@@]2(c3cc(C#CCCO)ccc31)[C@H](C(=O)N1CCc3cc(OC)c(OC)cc3C1)[C@H]1C(=O)O[C@H](c3ccccc3)[C@H](c3ccccc3)N1[C@@H]2c1ccc(OCCO)cc1`, the composite z-score in experiment [1] is -0.608 (inactive); with XIP peptide (Xip251-270), 0.726. Besides, the z-score in experiment [2] was -2.14; in experiment [3] it was 3.13 (inactive); in experiment [4], -0.148 (inactive); in experiment [5], -0.0047 (inactive).

Consider `COC(=O)[C@]1(Cc2ccccc2CN=[N+]=[N-])N=C(c2ccc(OCCCO)cc2)O[C@@H]1c1ccccc1`, for which the composite z-score in experiment [1] is 0.0835 (inactive); in the experiment with XIP peptide (Xip251-270), 0.534. The z-score is -2.17 in experiment [2], -4.62 (inactive) in experiment [3], -0.346 (inactive) in experiment [4] and -0.91 (inactive) in experiment [5].

As for `COc1cc2c(cc1OC)CN(C(=O)[C@@H]1[C@H]3C(=O)O[C@H](c4ccccc4)[C@H](c4ccccc4)N3[C@H](c3ccc(OCCO)cc3)[C@@]13C(=O)Nc1ccc(C#CCCO)cc13)CC2`, the composite z-score in experiment [1] was 1.17 (inactive); with XIP peptide (Xip251-270), 0.75. In addition, the z-score is -2.12 in experiment [2], 3.49 (inactive) in experiment [3], 0.0699 (inactive) in experiment [4] and 0.595 (inactive) in experiment [5].
